HP1b binding inh – blocks HP1-beta chromodomain binding to methylated histone tails; AlphaScreen HP1-beta / biotin-H3K9me3 peptide binding; AID 540317; 0.56% of 390,000 active; Potency, µM (series often up to 114 µM), for the others: at the highest dose activity change, negative = inhibition, usual class: inhibitors; note: nearly all actives have a fitted effect of over 70% in size
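Compound inhibition of the preformed complex between 50 nM HP1-beta and 50 nM biotinylated H3K9me3 peptide was read by AlphaScreen. Buffer was PBS pH 7.4 with 0.01% Tween-20. Incubations ran 30 min at room temperature, with 10 ug/mL donor/acceptor beads.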
BAZ2B block – blocks human BAZ2B; Q9UIF8; AlphaScreen BAZ2B-H3K14Ac peptide displacement; Potency, µM (doses to about 114 µM), for inactives: at the top dose activity change, negative = inhibition, actives largely listed as inhibitors; 4.4% of 360,000 active; AID 504333; note: % is set by controls: 0 for no effect and ±100 for the full control effect; nearly all actives have a fitted effect of over 60% in size
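BAZ2B 50 nM plus b-H3(5-23)K14Ac 50 nM, PBS pH 7.4/0.01% Tween-20, 30 min RT; compound added (max 110 uM), 30 min RT; streptavidin donor/Ni-chelate acceptor beads 10 ug/mL final, 20 min dark; AlphaScreen read.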
JMJD2A Tudor inh – blocks the human JMJD2A Tudor domain | O75164 | AlphaScreen JMJD2A-Tudor / H3K4me3 peptide binding | Potency, µM (doses to about 114 µM), inactives show at the top dose activity change, negative = inhibition, actives largely listed as inhibitors | 4.4% of 390,000 active; note: % is set by controls: 0 for no effect and ±100 for the full control effect; nearly all actives have a fitted effect of over 50% in size
Target sequence (O75164 whole entry, looked up, the tested form may be a part): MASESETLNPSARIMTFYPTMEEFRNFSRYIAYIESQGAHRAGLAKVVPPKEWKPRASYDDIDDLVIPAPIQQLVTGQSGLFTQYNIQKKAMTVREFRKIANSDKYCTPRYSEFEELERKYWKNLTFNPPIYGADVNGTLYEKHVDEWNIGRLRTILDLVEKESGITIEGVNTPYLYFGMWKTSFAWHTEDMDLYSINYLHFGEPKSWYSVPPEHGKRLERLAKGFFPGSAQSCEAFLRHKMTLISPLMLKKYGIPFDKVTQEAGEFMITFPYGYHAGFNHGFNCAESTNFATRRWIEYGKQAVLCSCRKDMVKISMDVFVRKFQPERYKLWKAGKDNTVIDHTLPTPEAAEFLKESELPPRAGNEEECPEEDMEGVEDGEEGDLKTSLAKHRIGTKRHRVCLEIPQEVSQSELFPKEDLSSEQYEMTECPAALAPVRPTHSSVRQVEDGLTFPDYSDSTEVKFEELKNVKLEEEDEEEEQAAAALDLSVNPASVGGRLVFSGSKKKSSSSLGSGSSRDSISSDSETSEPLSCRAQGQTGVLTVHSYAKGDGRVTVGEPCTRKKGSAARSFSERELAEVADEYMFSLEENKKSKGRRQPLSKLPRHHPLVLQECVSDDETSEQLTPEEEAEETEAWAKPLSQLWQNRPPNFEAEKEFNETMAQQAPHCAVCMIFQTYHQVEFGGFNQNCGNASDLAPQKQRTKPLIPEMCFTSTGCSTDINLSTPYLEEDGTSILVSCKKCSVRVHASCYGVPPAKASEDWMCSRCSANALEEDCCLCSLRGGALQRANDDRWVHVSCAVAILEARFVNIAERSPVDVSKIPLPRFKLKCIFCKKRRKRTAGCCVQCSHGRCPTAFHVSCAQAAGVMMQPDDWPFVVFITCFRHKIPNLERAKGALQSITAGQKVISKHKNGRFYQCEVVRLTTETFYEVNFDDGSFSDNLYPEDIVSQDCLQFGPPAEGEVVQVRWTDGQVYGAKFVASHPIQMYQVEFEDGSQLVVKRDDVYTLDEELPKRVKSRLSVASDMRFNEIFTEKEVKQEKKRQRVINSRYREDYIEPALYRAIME
PLK1 PBD block – PLK1 (human) polo-box domain binding inhibition | AID 720504 | 2.8% of 360,000 active | Potency, µM, for the others: max response, negative = inhibition, hits mostly inhibitors | P53350 | Plk1 PBD binding of FITC phosphopeptide, fluorescence polarization; note: series mostly up to about 57 µM; % is set by controls: 0 for no effect and ±100 for the full control effect; nearly all actives have a fitted effect of over 65% in size
VDR inhibitor – inhibitors of human vitamin D receptor; 0.93% of 400,000 active; AID 504847; Potency, µM, for the others: max response, negative = inhibition, usual class: inhibitors; VDR-SRC2-3 peptide fluorescence polarization, 2 h; P11473; note: % is set by controls: 0 for no effect and ±100 for the full control effect
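After 23 nl compound addition and a short centrifugation, plates sat for 2 hours at ambient temperature; polarization of fluorescence then indicated loss of VDR binding to peptide SRC2-3.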
G9a block – G9a (human) methyltransferase inhibition. AID 504332. Q96KQ7. G9a H3K9 monomethylation, AlphaScreen, 2 h. 8.8% of 350,000 active. Potency, µM (top dose mostly 102 µM), for inactives: at the top dose activity, negative = inhibition, most hits filed as inhibitors; note: % is set by controls: 0 for no effect and ±100 for the full control effect; nearly all actives have a fitted effect of over 75% in size
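Signal arises when biotinylated H3K9 peptide, once monomethylated, bridges streptavidin donor and antibody-captured acceptor beads. Enzyme at 20 nM was preincubated 15 min with test compounds; peptide 500 nM and SAM 20 uM then reacted for 2 h.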
* = called active by the depositor; ? = inconclusive; / = no result given; ! = not confirmed by another sample; [ ] = remark or other dose. Most compounds without a hit are left out; they make up all but 11% or so of the library. Calls come from the whole dose curve; as a rule, active = well fitted curve in the direction sought with a large enough effect; inconclusive = small, poorly fitted or top-dose-only effect, or another doubt; inactive = no such curve, though single readings can be large; an effect the other way counts as inactive or inconclusive. Potency is the fitted concentration of half-maximal effect.

SMILES	HP1b binding inh	BAZ2B block	JMJD2A Tudor inh	PLK1 PBD block	VDR inhibitor	G9a block
Cc1ccc(C(=O)NNC(=O)c2ccccc2)cc1S(=O)(=O)N1CCCCC1	54%	1%	6%	2%	4%	-8%[12.7 µM]
O=C(NCc1ccccc1)C1(C(F)(F)F)C/C(=C\Cc2ccccc2)CCCO1 (stereo unspecified)	35%	/	-1%	/	-20%	/
COc1ccc(NC(=O)CSc2nnc(-c3nonc3NC(C)=O)n2C)cc1Cl	34%	-3%	-15%	/	10%	-8%[59 µM]
Cc1cc(C)n2nc(-c3ccc(F)cc3)cc2n1	/	/	/	-4%	/	/
Cc1cc(CNC(=O)C2(C(F)(F)F)C/C(=C\CCO)CCCO2)nn1C (stereo unspecified)	16%	/	-16%	-5%	14%	/
Cc1cc(C)c(C)c(OCCn2ccnc2)c1	41%	-39%	-25%	-17%	-14%	?
CCOc1ccc(S(=O)(=O)NC(C)C(=O)NCc2cccnc2)cc1 (stereo unspecified)	37%	3%	-2%	-3%	11%	-46%
CCc1cccc(C)c1NC(=S)NCCc1c(C)[nH]c2ccc(C)cc12	?	25µM*	45µM*	-1%	1%	45µM*
CCc1ccc(-c2nn(CC(=O)NC3CCCC3)c3c2cnc2ccc(C)cc23)cc1	18%	-2%	-11%	/	-10%	15%[59 µM]
Cc1ccc(/C=C/c2ccc(N(C)C)cc2)[n+](C)c1	6%	?	25µM*	34%	-15%	-48%[2.33 µM]
O=C(N/N=C/c1cccc(Cl)c1)C1CCCC1	?	-1%	-10%	-3%	12%	?
COc1ccccc1-c1nc(Nc2ccncc2)c2ccccc2n1	/	/	/	/	?	13%[0.501 µM]
CN=C1NN=C(c2cc(C)n(-c3ccc(Cl)cc3)c2C)CS1	-15%	/	?	-29%	-28%	32µM*
COc1cc(C(=O)c2nccc3cc(OC)c(OC)cc23)c([N+](=O)[O-])cc1OC	7%	?	?	-3%	-22%	45µM*
CC(C)(C)S(=O)N1Cc2cc(C(=O)N3CCc4ccccc4C3)nc(-c3cccc(-c4ccncc4)c3)c2[C@H]1CCO (stereo partly specified)	/	/	/	-28%	/	/
CCOC(=O)C1=C(C)NC(=O)C(C(N)=O)C1c1ccccc1 (stereo unspecified)	20%	-9%	3%	0%	4%	-33%
CC1CN(C(=S)NC(=O)c2ccc([N+](=O)[O-])cc2)CC(C)O1 (stereo unspecified)	24%	-34%[57.1 µM]	-35%	-2%	1%	40µM*
c1coc(-c2nnc3sc(Cc4cccs4)nn23)c1	?	50µM*	40µM*	27µM*	0%	?
Cc1ccc(NC(=S)NC(=O)c2cncc(Br)c2)c(C)c1	49%	/	-11%	-4%	-2%	/
O=C(Nc1c(Cl)cc2c(c1Cl)Cc1cc([N+](=O)[O-])ccc1-2)C(Cl)Cl	31%	/	-16%	5%	-3%	/
CCOC(=O)c1c(C)n(C)c2ccc(O)c(CN3CCN(C)CC3)c12	-4%	/	-21%	-5%	-5%	?
O=C(CCNS(=O)(=O)c1ccc2c(c1)CCN2C(=O)C1CC1)N1CCN(c2ccc(F)cc2)CC1	5%[57 µM]	-8%	45µM*	/	13%	6%[59 µM]
CC(=O)c1ccc(OCC(O)CN2CCN(S(=O)(=O)c3c(C)c(C)cc(C)c3C)CC2)cc1 (stereo unspecified)	7%	-19%	-34%	-6%	1%	50µM*
CCC(=O)Nc1ccc(C(=O)COC(=O)CCN2C(=O)C3CC=CCC3C2=O)cc1 (stereo unspecified)	-10%	13%	-23%	-15%	-14%	50µM*
COc1ccc(C(=O)Sc2nncc3ccccc23)cc1	11%	71µM*	?	?	7%	22µM*
SMILES	HP1b binding inh	BAZ2B block	JMJD2A Tudor inh	PLK1 PBD block	VDR inhibitor	G9a block
O=C1CCC(C(=O)OCC(=O)N2N=C3/C(=C/c4ccccc4)CCCC3C2c2ccccc2)N1 (stereo unspecified)	-1%	?	?	-5%	-3%	56µM*
O=C(C1CCCN1S(=O)(=O)c1cccc2nsnc12)N1CCCCCC1 (stereo unspecified)	23%	-8%	-11%	-3%	15%	13%
COc1cc(CC(=O)OCC(=O)Nc2cccc([N+](=O)[O-])c2)cc(OC)c1OC	28%	6%	0%[57.1 µM]	-13%	5%	9%
C/C(=N/N=C1/NC(=O)CC(C(=O)Nc2ccccc2)S1)c1cccs1 (stereo unspecified)	20%	-1%	-16%	-1%	3%	3%[59 µM]
CCOC(=O)c1[nH]c(C)c(C(=O)N2CCN(c3ccc(OC)cc3)CC2)c1C	27%	/	-33%	-7%	-16%	?
CCNc1nc(NC(C)C)nc(SCCOC(=O)c2ccccc2)n1	93%	12%	11%	-11%	-22%	3%
N/N=C/C(=N\Nc1ccc(Cl)cc1)C(=O)c1ccncc1	107%	?	?	-1%	-8%	-44%[12.7 µM]
O=C(Cc1ccccc1F)Nc1nc(-c2ccc(F)c(F)c2)cs1	38%	4%	1%	1%	-5%	9%
O=C1CCCC(O)=C1N=Nc1ccc(C(=O)O)cc1	45µM*	22µM*	-12%[11.4 µM]	?	0%	8.9µM*
Cc1cc([N+](=O)[O-])ccc1NCc1ccccc1	15%	-10%	-25%	-2%	-7%	/
CCCn1nc(C(=O)OCC(=O)Nc2ncc(Cl)c(C)c2Cl)c2ccccc2c1=O	-1%	-17%	-14%	-19%	-28%	?
CCC1=NNc2cccc3c(OC)ccc1c23	/	28µM*	/	/	/	25µM*
Cc1cccc(C(CC(=O)NCc2ccco2)c2ccccc2)c1O (stereo unspecified)	42%	?	-21%	-19%	-6%	45µM*
Cc1ccccc1NCc1ccc([N+](=O)[O-])s1	?	50µM*	?	-4%	-25%	/
O=S(=O)(c1ccc(NC(=S)NCCC(c2ccccc2)c2ccccc2)cc1)N1CCOCC1	6%	-8%	-32%	-13%	-19%	-3%[59 µM]
Cc1ccc(S(=O)(=O)N2CCCCC2)cc1NC(=O)c1ccccn1	29%	-35%	-10%	-7%	-10%	?
CN(Cc1ccc(OCC(O)CN2CCCCC2)cc1)Cc1ccnc2ccccc12 (stereo unspecified)	-1%	-27%	-31%	-4%	9%	50µM*
Cc1ccc(NC(=O)CCc2c(C)nc3nc(C)nn3c2C)c(Cl)c1	47%	-6%	0%	/	-11%	5%[59 µM]
CN(CC(=O)Nc1ccc(Cl)cc1)S(=O)(=O)c1ccc2c(c1)n(C)c(=O)c(=O)n2C	31%	-18%	4%	5%	9%	47%
COc1ccc(CNC(=O)c2c(C)oc3c2C(=O)c2ccccc2C3=O)cc1	8%	7.9µM*	?	-8%	-20%	11µM*
O=C(COc1ccccc1F)NC12CC3CC(CC(C3)C1)C2	27%	0%	-15%[11.4 µM]	30µM*	?	56%

Source: PubChem BioAssay (National Center for Advancing Translational Sciences (NCATS))
